Measured values reported in PubChem BioAssay (NCI).
The panel holds about 79,000 compounds, 15% with a hit somewhere; the sample as a whole holds those more often. Unmarked numbers belong to inactive results. Activity calls are given as the source filed them. Rule as the data show it: active = growth inhibition above about 70%; inactive = the rest.

Tests used:
[1] = NCI Yeast Anticancer Drug Screen. Data for the rad50 strain (AID 155);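 also: 0% = growth of vehicle-only cultures of the same strain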; settings: S. cerevisiae rad50 strain growth inhibition; at 50.0 µM; active compounds read high
How it was run: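 Compounds were tested on a yeast strain with an engineered DNA damage repair alteration; the reported value is growth inhibition normalised to vehicle treatment.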

[2] = NCI Yeast Anticancer Drug Screen. Data for the mec2-1 strain (AID 157); settings: S. cerevisiae mec2-1 strain, at 50.0 µM, active compounds read high
How it was run: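 Using mec2-1 yeast: add compound, measure growth, express inhibition versus vehicle-treated cultures.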

[3] = NCI Yeast Anticancer Drug Screen. Data for the sgs1 mgt1 strain (AID 161);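 also: 0% = growth of cultures given vehicle only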; settings: S. cerevisiae sgs1 mgt1 strain, at 50.0 µM, active compounds read high
How it was run: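 This yeast growth screen uses a strain with defined DNA-repair lesions; compound-treated growth is compared with vehicle-treated growth.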

[4] = NCI Yeast Anticancer Drug Screen. Data for the cln2 rad14 strain (AID 165);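 also: 0% = growth equal to vehicle treated cultures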; settings: S. cerevisiae cln2 rad14 strain, at 50.0 µM, active compounds read high
How it was run: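 Yeast strain cln2 rad14, bearing defects in cell cycle control and DNA repair, serves as the test system; values reflect growth inhibition compared with vehicle.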

[5] = NCI Yeast Anticancer Drug Screen. Data for the bub3 strain (AID 167); settings: S. cerevisiae bub3 mutant strain, at 50.0 µM, active compounds read high
How it was run: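 Growth of a checkpoint-deficient yeast mutant is measured after compound exposure. Values represent inhibition relative to vehicle.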

[6] = NCI Yeast Anticancer Drug Screen. Data for the mlh1 rad18 strain (AID 175); settings: S. cerevisiae mlh1 rad18 strain growth inhibition; at 50.0 µM; active compounds read high
How it was run: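 Steps: expose repair-defective yeast to compound; measure growth; express inhibition against vehicle-treated controls.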

SMILES	growth inhibition [1]	growth inhibition [2]	growth inhibition [3]	growth inhibition [4]	growth inhibition [5]	growth inhibition [6]
COC(=O)C1=C(C(=O)OC)C2CCCOC2=C(C)C1 (configuration not stated)	-1.35%	12.1%	-6.15%	41.2%	14.3%	7%
C#CCOc1ccc(O)c(C(=O)OCCCOC(=O)c2cc(OCC#C)ccc2O)c1	16.1%	6.95%	-3.9%	16.9%	-2.1%	15.1%
C/C(=N/NC(N)=O)C1=CCCC1	2.9%	-2.05%	-6.6%	11%	7.55%	-9.1%
C=CCc1cc2c(cc1COC(C)=O)OCO2	-35.7%	-17.9%	-15.4%	-36.5%	-10.6%	-28%
CCc1ccccc1NC(=O)C1=C(C)NC(C)=C(C(=O)Nc2ccccc2CC)C1c1ccc2c(c1)OCO2	-9.35%	3.6%	-2.4%	-7.8%	-0.75%	-4%
Nc1nc2nc3c(nc2c(=O)[nH]1)CN(c1ccc(C(=O)O)cc1)C3=O	19.4%	5.6%	-5.05%	-7.45%	14.7%	11.4%
CC(C)CC1OCC(C)(C)CO1	-0.6%	-12.4%	-11.3%	-7.05%	-7.9%	-9.8%
COc1cc([C@H]2Oc3cc([C@H]4Oc5cc(O)cc(O)c5C(=O)[C@@H]4O)ccc3O[C@@H]2CO)ccc1O	3.15%	0.55%	11.8%	-36.4%	15.5%	6.05%
O=C(O)CCCc1ccc(N(CCO)CCO)cc1	5.3%	2.55%	-3.1%	18%	8.05%	19%
COC1CCC(/C=C(\C#N)C2CCC(OC)CC2)CC1 (configuration not stated)	37.6%	49.8%	42.8%	11.9%	51.2%	30%
CCCCCCCCCCCCCCCC[N+](C)(C)CCNC(C)=O	99.2% (active)	99.6% (active)	99.7% (active)	98.7% (active)	99.2% (active)	99.5% (active)
c1ccc2c(c1)c1ccccc1n2Cn1c2ccccc2c2ccccc21	-1.1%	-1.2%	-48.5%	-27.9%	11.3%	4.85%
Nc1nc2c(ncn2C2OCC(O)C(O)C2O)c(=O)[nH]1 (configuration not stated)	15.6%	-9.7%	-13.8%	-6.15%	0.75%	-2.3%
C[n+]1ccn(S(=O)(=O)[O-])c1	1.9%	4.2%	-4.35%	0.55%	-19.6%	-8.05%
CCCCCCCCCCCCCCCCNc1nc(=S)cc(C)[nH]1	-10.2%	-27.6%	-5.05%	-14.6%	-25%	-10.9%
O=C(NC(=S)Nc1ccc([N+](=O)[O-])cc1Cl)c1ccccc1F	14.2%	6.1%	20.1%	21.9%	24.1%	20.1%
CCC(=O)C(CC)c1ccc(OC)cc1OC (configuration not stated)	-1.75%	-31.4%	-6.15%	3.85%	7.3%	15.6%
CCC(C)C(O)CC (configuration not stated)	-9.5%	-8.55%	2.3%	19.4%	7.6%	-16.2%
O=c1cc(-c2ccccc2)[nH]c2nccn12	-55%	-27.1%	-53.1%	-57.5%	5.85%	-58.7%

SMILES	growth inhibition [1]	growth inhibition [2]	growth inhibition [3]	growth inhibition [4]	growth inhibition [5]	growth inhibition [6]
c1ccc(CSc2ncnc3oc(-c4ccccc4)nc23)cc1	22.5%	17.2%	13.6%	11.2%	24%	16.4%
O=C(/C=C/c1cccs1)c1ccc(Cl)s1	-18.3%	-33.3%	-2.55%	-7.45%	-6.5%	0.2%
COC(=O)C(Cc1ccccc1)NC(=O)C1CSC(C)(C)N1C=O (configuration not stated)	3.25%	16.4%	21.6%	3.05%	22.8%	-20.4%
CC1CCc2nc(N)sc2C1 (configuration not stated)	14.4%	11.9%	18.9%	8.35%	1.1%	5.9%
COC(=O)C1=C(NC(=O)Nc2ccc(OC)cc2)OC(C)(C)C1c1ccc(Cl)cc1 (configuration not stated)	25.9%	41.7%	30.4%	3.75%	24.1%	43.4%
O=c1[nH]c(-c2ccccc2)nc2[nH]ncc12	-3.2%	-11.3%	23.1%	9.45%	-7.4%	6.15%
COc1cc(C(=O)NO)c(Br)c(OC)c1OC	-3.5%	9.5%	-4.35%	-5.6%	-7.2%	-3.7%
CCCCNC(=O)Oc1c(Cl)cc(Cl)c(Cl)c1[N+](=O)[O-]	16.2%	10.1%	17.9%	4.4%	-11.1%	21.2%
CC(=O)CC(=O)N1CCN(C(=O)CC(C)=O)C(C)C1 (configuration not stated)	-7.95%	-58.5%	6.05%	1.8%	-11.7%	-6.75%
Cc1ccc(O)cc1C(=O)O	-32%	-14.7%	-0.95%	8.05%	-3.75%	5.4%
CC(C)C1=C(Cc2ccccc2)C(=O)O/C1=C\c1ccc(O)c(Cl)c1	2.8%	-22.9%	28.2%	21.4%	6.05%	-20.1%
CCOC(=O)NNC(=O)NC12CC3CC(CC(C3)C1)C2	-16.7%	-7.7%	5.6%	-24.6%	-3.85%	1.75%
Nc1nc(N)c2nc3c(nc2n1)CCCCCC3	4.25%	-4%	4.25%	-19.4%	-3.2%	2.55%
CC1CC(NC(=O)/C=C/C(=O)O)CC(C)(C)C1 (configuration not stated)	-2.85%	1.05%	9%	-2.95%	33.9%	-0.2%
CC/C=C/C(C)c1cc(C(=O)O)ccc1OC (configuration not stated)	10.9%	4.3%	13.4%	6.55%	-13.2%	18%
CC(=O)/C=C\C(=O)NNS(=O)(=O)c1ccc(C)cc1	20.6%	12.7%	-1.75%	9.35%	34.1%	46.7%
CC1(C)C(=O)N=C(N)N1C(=O)OCc1ccccc1	-11.9%	-4.45%	-6.6%	13.8%	-10%	-17.5%
COc1ccc2nc3cc(Cl)ccc3c(NCCCC3CCCN4CCCCC34)c2c1 (configuration not stated)	50%	40.5%	2%	6.15%	11.7%	38.4%
